# Screening results deposited in PubChem BioAssay by National Center for Advancing Translational Sciences (NCATS).
# Shiga toxin inh: A qHTS for Small Molecule Inhibitors of Shiga Toxin. Vero cells, Shiga toxin protein synthesis inhibition reporter. 290,000 tested, 9.2% active. inhibition, % at 38.7 µM; in the data active = inhibition mostly above about 28%, no sharp cut-off; inactive = mostly below about 43%; also: 0% is about no effect
# Pf growth 48h: Primary qHTS for delayed death inhibitors of the malarial parasite plastid, 48 hour incubation. P. falciparum luciferase growth in erythrocytes, 48 h. 310,000 tested, 5.9% active. Potency, µM (top dose mostly 28.7 µM), for the others: top-dose activity change, negative = inhibition, usual class: inhibitors; also: potency is read from the fitted curve at half-maximal effect; % is scaled to controls: 0 for no effect and ±100 for the full control effect
#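 A one-generation exposure of luciferase-tagged malaria parasites in RPMI 1640/Albumax erythrocyte culture, 37 C and 5% CO2. Inhibition is inferred from decreased luminescence after adding detection reagent.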
# FBPA Giardia inh: qHTS Assay for Inhibitors of Fructose-1,6-bisphosphate Aldolase from Giardia Lamblia | A8B2U2 | purified Giardia FBPA | Potency, µM (highest dose often 59.6 µM), for the others: at the highest dose activity, negative = inhibition, actives largely listed as inhibitors | 290,000 tested, 0.71% active | AID 2451, 2010; also: potency is read from the fitted curve at half-maximal effect; % is scaled to controls: 0 for no effect and ±100 for the full control effect; nearly all actives have a fitted effect of over 55% in size
# Target sequence (A8B2U2 whole entry, looked up): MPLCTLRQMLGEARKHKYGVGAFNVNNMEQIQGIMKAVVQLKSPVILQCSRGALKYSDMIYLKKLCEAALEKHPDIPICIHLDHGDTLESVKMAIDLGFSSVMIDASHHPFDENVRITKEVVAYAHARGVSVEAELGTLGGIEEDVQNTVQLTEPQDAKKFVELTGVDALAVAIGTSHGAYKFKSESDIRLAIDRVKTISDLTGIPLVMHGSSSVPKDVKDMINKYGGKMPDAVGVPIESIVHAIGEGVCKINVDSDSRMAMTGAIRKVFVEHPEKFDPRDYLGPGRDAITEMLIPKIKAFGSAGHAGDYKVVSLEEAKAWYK
#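 Giardia FBPA (40 nM reagent) was preincubated 10 min at RT with compound (up to 57.5 uM final), then substrate plus GAPDH/TPI/NAD/arsenate coupling system with diaphorase/resazurin was added; resorufin fluorescence (525/598 nm) was read after 20 min.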
# NS1 inh: qHTS Assay for Inhibitors of Influenza NS1 Protein Function; AID 2326, 2010; Potency, µM (doses to about 46.1 µM), without a hit: at the top dose activity, positive = more growth; 270,000 tested, 0.4% active; calls by dose curve; also: potency is read from the fitted curve at half-maximal effect; actives are rising curves; nearly all actives have a fitted effect of over 50% in size
#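 Recovery from NS1-induced slow growth read by OD600 in budding yeast switched to galactose assay medium (pH 6.0, -URA) at 1:100 dilution. Compound 23 nl per well; the matching strain lacking NS1 serves as control.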
# Pf growth 96h: Primary qHTS for delayed death inhibitors of the malarial parasite plastid, 96 hour incubation. P. falciparum luciferase reporter growth, 96 h. Potency, µM (series often up to 28.7 µM), inactives show top-dose activity change, negative = inhibition, usual class: inhibitors. 320,000 tested, 6.9% active. AID 504834, 2011; also: potency is read from the fitted curve at half-maximal effect; % is scaled to controls: 0 for no effect and ±100 for the full control effect
#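 Delayed-death screen, second-generation endpoint: infected erythrocytes, 2% hematocrit, 0.05% parasitemia final; 96 hours at 37 C, 5% CO2; luciferase detection reagent; luminescence decrease equals reduced growth.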
# CHX counter: Cycloheximide Counterscreen for Small Molecule Inhibitors of Shiga Toxin; cell reporter, cycloheximide protein synthesis inhibition counterscreen; max response, %; 300,000 tested, 12% active; AID 2314, 2010; in the data active = max response mostly above about 13%, no sharp cut-off; inactive = mostly below about 14%; also: read at 38.3 µM for the half of the compounds with a filed dose; 0% is about no effect
# Active calls of the source: *; ? = inconclusive; . = not tested or not shown; [ ] = another dose, or the depositor's remark. Rows were chosen to be rich in hits. Some 21% of all compounds tested hit in one or more screens of this group. Unless noted, calls follow the shape of the dose curve; as a rule, active = well fitted curve in the direction sought with a large enough effect; inconclusive = small, poorly fitted or top-dose-only effect, or another doubt; inactive = no such curve, though single readings can be large; an effect the other way counts as inactive or inconclusive.
SMILES,Shiga toxin inh,Pf growth 48h,FBPA Giardia inh,NS1 inh,Pf growth 96h,CHX counter
CCCCP(=O)(CCCC)Cc1ccccc1O,-10,15µM*,3%,-6%,?,-2
COc1ccc(C)cc1NC(=O)CCNC(=O)Cn1cnc2ccccc2c1=O,0,22%,13%,-16%,-22%,-1
O=C(CCc1nnc(CCCCc2ccccc2)o1)N1CCCC(O)C1 (centres undefined),38,2%,5%,-5%,22%,13*
CCOc1ccc(-c2nc(CSCC(=O)NC3CC3)c(C)o2)cc1,2,13µM*,.,-4%,23%,22*
COC(=O)NC(CC(C)=O)c1ccc(F)cc1 (centres undefined),.,.,-1%[12.9 µM],.,.,.
CC(C)(C)c1ccc(C(=O)Nc2ccc(CC(=O)O)cc2)o1,-19,.,-1%,-1%,2.3µM*,-12
Cc1ccc(S(=O)(=O)c2nc(S(C)(=O)=O)sc2N2CCC(O)CC2)cc1,-4,8%,.,-4%,9.3µM*,6
COc1ccc(-n2ncc3c(NCc4ccc5c(c4)OCO5)ncnc32)cc1,27*,99%,12%,5%,67%,25*
O=[N+]([O-])c1cnccc1Nc1ccc(F)cc1,9,-8%,-2%,-1%,-22%,-2
Cn1c(=O)n(CCc2ccccc2)c2ccccc21,.,54%,6%,-20%,-1%,18*
O=C(COC(=O)c1nc(Cl)ccc1Cl)NCc1cccs1,.,10%,.,.,21%,.
O=C(CNS(=O)(=O)c1ccccc1)OCC(=O)c1c[nH]c2ccccc12,.,8.3µM*,.,.,4.1µM*,.
Cc1ccc(S(=O)(=O)/N=C2/C=C(C3C(=O)CC(C)(C)CC3=O)C(=O)c3ccccc32)cc1,140*,?,?,-12%,.,41*
Cc1ccc(OCC(=O)Nc2ccc(F)cc2)cc1C,46*,15%,-2%,-11%,-16%,39*
CCOC(=O)c1c(C)[nH]c(C(=O)Nc2ccc3c(c2)OCO3)c1C,53*,103%,-1%,-18%,?,41*
CCN(C(=O)c1cnc(NC(C)C)cc1C(F)(F)F)c1ccc(Cl)cc1,-8,?,-8%,6%,12µM*,-1
CCOc1ccccc1NC(=O)COC(=O)c1cc[n+]([O-])cc1,4,?,-6%,-5%,-5%,-3
CN(C)CC(CCC(CN(C)C)C(O)(c1ccccc1)c1ccccc1)C(O)(c1ccccc1)c1ccccc1 (centres undefined),-7,1.9µM*,3%,-3%,1.9µM*,2
CCOC(=O)c1cc2sccc2n1CC(=O)Nc1ccc2c(c1)OCCO2,45,-19%,9%,9%,40%,18*
CC(=O)Nc1ccc(OCC(O)Cn2c(C(C)C)nc3ccccc32)cc1 (centres undefined),-7,-1%,2%,3%,2.3µM*,-6
COc1ccc(C(=O)Oc2cccc(Nc3ncnc4ccccc34)c2)cc1OC,3,12%,-7%,-15%,2.3µM*,8
O=C(COC(=O)c1ccc(O)cc1)Nc1ccccc1,13,30%,-1%,-3%,48%,13
Nc1cc(C(F)(F)F)cc2c1SCC(=O)N2,14,1%,-1%,11%,-2%,-2
Cc1c(Cl)cccc1NC(=O)CSc1nc2ncc(Cl)cc2[nH]1,3,?,?,?,-7%,-3
Cc1ccc(-c2c(=O)n(OCc3ccccn3)c3ccccc3[n+]2[O-])cc1,-11,1%,-3%,7%,61%,9
CC1(C)Cc2c(sc(NC(=O)C(=O)N3CCCC3)c2C(N)=O)CO1,10,11%,23%,7%,-5%,-5
CCCCCCCCCCCCCC(=O)N[C@@H](C)[C@H](O)c1ccccc1,.,.,3%,.,.,.
Cc1ccc(Nc2ncnc3sc(C)c(C)c23)cc1C,43,21%,7%,-2%,.,31*
CCOC(=O)c1c(C)n(-c2ccc(C)cc2)c2ccc(OCC(O)CNCC3CCCO3)cc12 (centres undefined),-11,?,?,.,3.3µM*,-8
